Measured values: PubChem BioAssay

Target: Calmodulin-1 (Homo sapiens) (UniProt P0DP23)
Test: small molecules binding Ca-loaded calmodulin-1 – biochemical, small-molecule microarray, Cy5-labelled CALM1, plus calcium, artefact control for SMM control-protein annotation, profiling panel (AID 1112);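 note: score merges spot fluorescence with signal to noise from triplicate slides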
Conditions: Cy5-CALM1 binding fluorescence, higher = more signal

Structure (SMILES) | composite z-score
C=CCC(OC(C)=O)[C@@H]1[C@@H](N(Cc2ccc(-c3ccccc3)cc2)C(=O)Cc2ccc(OC)cc2)c2cc(OCCCO)ccc2N1C(=O)c1ccc2ccccc2n1 (stereo partly drawn) | 1.01
COC(=O)C(CC#Cc1ccc2c(c1)[C@]1(C(=O)N2)[C@H](C(=O)NC[C@H](O)c2ccccc2)[C@H]2C(=O)O[C@H](c3ccccc3)[C@H](c3ccccc3)N2[C@@H]1c1ccc(OCCO)cc1)C(=O)OC | 1.1
COc1ccc(C(O)C2C=CC3C(=O)N(c4ccccc4)C(=O)C3N2Nc2ccc([N+](=O)[O-])cc2)cc1OCc1ccccc1 (stereo not drawn) | 0.584
CC(=O)NCCCC[C@@H]1NC(=O)[C@@H]2C[C@H](C(=O)NCCCCN(C)C)[C@H](c3ccc(O)cc3)N2C1=O | 0.367
CC(C)C(=C=CC[C@H](O)c1cccc(OCCO)c1)C[C@H](O)COCc1ccccc1 | -0.981
CC(C)C(=C=CC[C@@H](O)c1ccccc1OCCO)C[C@@H](O)c1ccccn1 | -0.34
O=C1O[C@@H](c2ccccc2)[C@@H](c2ccccc2)N2[C@@H](c3ccccc3OCCO)[C@]3(C(=O)Nc4ccc(C#CC5(O)CCCCCC5)cc43)[C@@H](C(=O)Nc3nc4ccccc4s3)[C@H]12 | 0.226
C=CCN1C(=O)[C@]2(O[C@H](CCO)[C@@H]([Si](C)(C)c3ccc(OC)cc3)[C@@H]2C)c2cc(NC(=O)[C@H](C)O)ccc21 | -0.217
